Screening results: PubChem, National Center for Advancing Translational Sciences (NCATS)
ERK EGF inh = blocks ERK signaling stimulated by EGF; HEK293-V1b, EGF-stimulated phospho-ERK AlphaScreen; Potency, µM (series often up to 11.5 µM), usual class: inhibitors; 0.41% of 130,000 active; AID 1454; active = well fitted inhibition curve with a large enough effect; also: nearly all actives have a fitted effect of over 55% in size
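Stably V1b-transfected HEK293 cells; 30 min compound, then EGF 25 nM final for 5 min at 37C; 10 min lysis; phospho-ERK by AlphaScreen after 5 hr beads at room temperature.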
Numbers stand for hits; - = inactive; ! = repeats disagree. The entries come from a sample that favours hits as a whole.

SMILES	ERK EGF inh
COC(=O)c1cccc(Nc2nc(-c3cccnc3)nc3ccccc23)c1	-
NC(=S)N=Nc1c(O)n(Cc2ccccc2)c2ccccc12	-
COC(=O)c1c(-c2ccccc2)noc1C	-
Cc1cc(N2CCCCC2)ccc1[N+](=O)[O-]	-
Cc1ccccc1OCC(=O)OCC(=O)Nc1cc(C(F)(F)F)ccc1N1CCOCC1	-
Cc1[nH]n(-c2ccccc2)c(=O)c1N=Nc1ccccc1	16µM
COC(=O)[C@@]1(Cc2ccc(OC)cc2)[C@@H]2C(=CC(=O)[C@H]2CC(=O)C(=O)N(C)C)CN1C(=O)c1ccccc1	-
O=C(CCc1nnc(Cc2ccc3c(c2)OCO3)o1)NCc1nc2ccccc2s1	-
CCCn1c(N)c(C(=S)NC(=O)C2CC2)c(=O)n(C)c1=O	-
CC(C)Oc1ccccc1/C=N/Nc1ccccc1[N+](=O)[O-]	13µM
O=C(CSc1ncn[nH]1)Nc1ncc(C(F)(F)F)cc1Cl	-
COC(=O)[C@@]1(Cc2ccc(F)cc2)[C@H]2c3cc(C(=O)N(C)C)n(Cc4ccccc4)c3C[C@H]2CN1C(=O)c1ccccc1	-
COc1ccc(CNc2ncnc3cc(Cl)ccc23)cc1OC	-
CN(C)c1ccc(C(=O)OCC(=O)NC2CCCCCC2)cc1	-
COc1ccc(-c2c(O)c(C#N)c(-c3ccccc3)n(-c3ccc(OC)cc3)c2=O)cc1	-
O=C(CCCN=C1NS(=O)(=O)c2ccccc21)OCc1cc([N+](=O)[O-])cc2c1OCOC2	-
Cc1ccc(OCCOCCN2CCCCC2)c([N+](=O)[O-])c1	-
N/C(=N\OC(=O)CCCCCN1C(=O)c2ccccc2C1=O)c1ccccn1	-
CC1CCN(c2ccc(NC(=O)c3ccccc3[N+](=O)[O-])cc2)CC1	-
COc1ccccc1NC(=S)N(Cc1ccco1)Cc1cc2cccc(C)c2[nH]c1=O	-
COC(=O)/C(=C\Nc1ccc(Oc2ccc(F)cc2F)nc1)NC(=O)c1ccccc1	-
Cc1ccc(Nc2c(-c3ccccc3O)nc3cnccn23)cc1	25µM
Nc1[nH]n(-c2ccccc2)c(=O)c1N=Nc1ccc2c(c1)OCO2	22µM
CC(=O)Nc1ccc(Nc2ncnc3ccccc23)cc1	-
Cc1ccc(C(=O)Cn2c3[n+](c4ccccc42)CC(O)CS3)cc1 (stereo unspecified)	-
SMILES	ERK EGF inh
CC(C)Oc1ncnc2c1[nH]c1ccccc12	-
Cn1c(N2CCOCC2)c(/C=N/O)c2ccccc21	-
CC(=O)Nc1ccc(Oc2ccccc2)cc1	-
Clc1cncc(Cl)c1NNc1c2ccccc2nc2ccccc12	13µM
Nc1nc(CSc2ccccc2)nc(N2CCCCC2)n1	-
CCN1/C(=N\N)c2cccc3cccc1c23	13µM
Cc1cc(NCCN2CCOCC2)c2ccc3ccccc3c2n1	-
COc1ccc2cc(S(=O)(=O)N3CCCCCC3)ccc2c1	-
S=c1[nH]nc(-c2cccnc2)n1C1CCCCC1	-
CC(C)(C)c1cc[n+](C2=C([O-])c3ccccc3C(=O)/C2=N\S(=O)(=O)c2cccs2)cc1	-
O=C(CN1CCc2ccccc21)NN1CC(=O)N(c2ccc(Cl)cc2)CC1=O	17.8µM
COc1cc(/C=N/Nc2ccccc2[N+](=O)[O-])ccc1OC(=O)c1ccccc1F	-
O=C(O)c1ccc(/C=N/N2CCN(Cc3ccc(Cl)cc3)CC2)cc1	-
Cc1cc([N+](=O)[O-])ccc1N=Nc1c(N)[nH]n(-c2ccccc2)c1=O	-
COc1ccc([N+](=O)[O-])cc1Nc1ncnc2ccccc12	-
COc1cc2c(cc1NC(=O)c1ccc(C)c([N+](=O)[O-])c1)oc1ccccc12	-
CCOC(=O)C1=C(C)NC(=S)NC1c1ccc(-c2ccc(Cl)cc2)o1 (stereo unspecified)	-
CCC1=C2CC[C@H]3C(=O)N(C)C(=O)[C@H]3[C@H]2[C@@]2(C)C(=NCc3ccccc3)OC(=O)N2C1=O	-
COc1cc(NS(=O)(=O)c2ccc(NC(=O)/C=C/c3cccc([N+](=O)[O-])c3)cc2)ncn1	-
N#Cc1ccc(NC(=O)Nc2cccc(C#N)c2)cc1	-
CC(=O)N(C)c1nc(N)n(-c2ccccc2)n1	-
COc1cccc2[nH]c3c(=O)n(CCCN4CCOCC4)cnc3c12	-
COC(=O)CCc1sc(NC2CCCCC2)nc1-c1ccc(OC)cc1	-
CCOC(=O)c1[nH]cnc1N=Nc1c(O)ccc2ccccc12	-
CCN(CC(=O)NCc1ccc(Cl)cc1)CC(=O)Nc1ccc(C(N)=O)cc1	-
SMILES	ERK EGF inh
CN1CCN(CC(=O)NN2CC(=O)N(c3ccc(F)cc3)CC2=O)CC1	-
CN(C(=O)c1ccccc1C(=O)OCC(=O)NC(=O)NC(C)(C)C)C1CCCCC1	-
Fc1cccc(Cn2cc(C(=S)N3CCOCC3)c3ccccc32)c1	-
Cc1cc(N)nc2nc(C(F)(F)F)nn12	-
CCC(C)(C)c1ccc(OCCCC[n+]2cccc(C)c2C)c(C(C)(C)CC)c1	32µM
Cc1cn(C2OC(COC(=O)c3ccccc3)C(OC(=O)c3ccccc3)C2OC(=O)c2ccccc2)c(=O)[nH]c1=O (stereo unspecified)	-
COc1cc2ncnc(NCc3cccs3)c2cc1OC	2.5µM
CCN(CC)c1ccc(/C=N/N2CCN(Cc3ccc(Cl)cc3)CC2)c(O)c1	14µM
COc1ccc(CCNc2ncnc3cc(OC)c(OC)cc23)cc1OC	28µM
COCC(=O)Nc1cc(C(=O)NCC(C)C)ccc1Cl	-
CC(=O)NC1C(OCCOc2ccc(Cl)cc2Cl)OC(COC(C)=O)C(OC(C)=O)C1OC(C)=O (stereo unspecified)	-
O=C(c1cccc([N+](=O)[O-])c1)c1ccc2c(c1)C(=O)N(c1c[nH]c(=O)[nH]c1=O)C2=O	-
CCN(CC)CCC(=O)Nc1cccc2c1C(=O)c1ccccc1C2=O	-
CN(C)c1cccc2c1C(=O)c1ccccc1C2=O	12.6µM
COC(=O)c1cc(NS(=O)(=O)c2ccc(N3CCOCC3)c(NC(C)=O)c2)cc(C(=O)OC)c1	-
O=C(Oc1cccc(Nc2ncnc3ccccc23)c1)c1cccnc1	14µM
COc1cccc(-c2cc(NCc3cccs3)ncn2)c1	-
CCOC(=O)c1cc(C#N)c(N2CCOCC2)nc1-c1ccccc1	-
CCN1C/C(=C/c2cccs2)c2nc3ccccc3c(C(=O)O)c2C1	-
O=C(O)c1cccc(Nc2nc(-c3cccnc3)nc3ccccc23)c1	-
COc1ccc2c(c1)[nH]c1c(N3CCSCC3)ncnc12	28µM
COCC(C)Nc1ccc(S(=O)(=O)N2CCCC2)cc1[N+](=O)[O-] (stereo unspecified)	-
Cc1c(Cl)cccc1NC(=S)N=Nc1c(O)n(CN2CCOCC2)c2ccccc12	-
COC(=O)/C=C1/SC(=Nc2ccc(Cl)c(Cl)c2)NC1=O	-
Cc1cc(Cl)c2ccccc2n1	-
SMILES	ERK EGF inh
CCN(CC)C(=O)CN1C(=O)c2cccc3cccc(c23)C1=O	-
COc1ccc2c(c1)[nH]c1c(=O)n(Cc3ccncc3)cnc12	-
CCn1ccnc1CN1CCc2c([nH]c3ccccc23)C1C(C)(C)C (stereo unspecified)	31.6µM
O=C(Nc1cc(S(=O)(=O)Nc2ccc(Cl)cc2)ccc1N1CCCCC1)c1ccc(F)cc1	-
COc1cccc2[nH]c3c(N4CCc5ccccc5C4)ncnc3c12	22µM
O=C1/C(=N\S(=O)(=O)c2cccs2)C([n+]2ccccc2)=C([O-])c2ccccc21	-
Cc1ccc(NC2=C/C(=N\S(=O)(=O)c3cccs3)c3ccccc3C2=O)c(C)c1	12.6µM
O=C(Nc1ccccc1)NN1CC(=O)N(c2ccc(Cl)cc2)CC1=O	-
COc1ccc(C(CC(=O)O)NC(=O)OC(C)(C)C)cc1 (stereo unspecified)	-
CC1CC(C)CN(C(=O)c2cccc3c2-c2ccccc2C3=O)C1 (stereo unspecified)	-
COc1cc2[nH]c(=S)nc(NCc3cccs3)c2cc1OC	-
